Growth inhibition data for eight molecules are collected here from PubChem BioAssay (NCI).

This test is described as follows: NCI Yeast Anticancer Drug Screen. Data for the rad52 strain (AID 147).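 Further: 0% = growth of vehicle-treated control cultures.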 Conditions: S. cerevisiae rad52 mutant growth inhibition, stronger effect = higher value. As to the method:
Growth inhibition of yeast strains with defined genetic alterations is measured as a screen for potential anti-cancer activity. Selected strains with alterations in DNA damage repair or cell cycle control were exposed to compounds and growth inhibition was measured relative to vehicle treated controls. The strain used in this assay is rad52

This is part of a sample that, as a whole, favours compounds with a hit. Of some 79,000 tested, about 15% had one in any assay. Unmarked numbers belong to inactive results. Activity calls are given as the source filed them. No stated cut-off is given here; in the data, active means growth inhibition above about 70%; inactive means the rest.

Regarding `CC(=O)OC1CCC2(C)C(=CC(C3C=C4CC(OC(C)=O)CCC4(C)C4=C3C3CC5OC6(CCC(C)CO6)C(C)C5C3(C)CC4)C3=C2CCC2(C)C3CC3OC4(CCC(C)CO4)C(C)C32)C1` (stereo not given), the growth inhibition was 0% (at 1.2 µM); 3% (at 3.7 µM); 7% (at 11.0 µM); 20% (at 33.0 µM); 88% (active) (at 100.0 µM).
In the same order, the values of `CCCCCCSc1ncnc2[nH]ncc12` are -2%, -1%, 0%, -1% and -1%.
For the molecule `NC(=O)C(=O)NNc1ccccc1`, the growth inhibition runs as follows: (at 1.2 µM) 4%; (at 3.7 µM) 12%; (at 11.0 µM) 39%; (at 33.0 µM) 85% (active); (at 100.0 µM) 98% (active).
In the case of `Cc1c2ccnc(C(=O)NCCN(C)C)c2cc2c3cc(O)ccc3n(C)c12`, the growth inhibition is 2% (at 1.2 µM); 23% (at 3.7 µM); 69% (at 11.0 µM); 88% (active) (at 33.0 µM); 92% (active) (at 100.0 µM).
The corresponding values for `Cn1c(-c2ccc(/C=N\N3CCN(/N=C/c4ccc(-c5c[n+]6ccccc6n5C)cc4)CC3)cc2)c[n+]2ccccc12` are -56%, -61%, -48%, 23% and 82% (active).
In the same order, the values of `NC(=O)c1c([N+](=O)[O-])cc(C(F)(F)F)cc1[N+](=O)[O-]` are 2%, 1%, 3%, 6% and 7%.
In the same order, the values of `O=[N+]([O-])/C=C/c1cc(Cl)c(/C=C/[N+](=O)[O-])cc1Cl` are 35%, 55%, 74% (active), 91% (active) and 89% (active).
As to `COC(=O)CC1(O)C(/C=C/c2ccccc2)C(C(=O)OC)C(=O)C(C(=O)OC)C1C(=O)OC` (stereo not given), the growth inhibition is 0% (at 1.2 µM); 0% (at 3.7 µM); 1% (at 11.0 µM); 2% (at 33.0 µM); 13% (at 100.0 µM).
